# High-throughput results as filed in PubChem.
# Sampled rows, rich in hits. Any-hit rate of the full collection: about 12%.
# G9a inh – blocks human histone lysine methyltransferase G9a. actives 8.8% (n = 350,000). Potency, µM (top dose mostly 102 µM), without a hit: top-dose activity, negative = inhibition, most hits filed as inhibitors. Q96KQ7. G9a H3K9 monomethylation, AlphaScreen, 2 h; note: % is set by controls: 0 for no effect and ±100 for the full control effect; nearly all actives have a fitted effect of over 75% in size
# Target sequence (Q96KQ7 913-1193 limits assumed): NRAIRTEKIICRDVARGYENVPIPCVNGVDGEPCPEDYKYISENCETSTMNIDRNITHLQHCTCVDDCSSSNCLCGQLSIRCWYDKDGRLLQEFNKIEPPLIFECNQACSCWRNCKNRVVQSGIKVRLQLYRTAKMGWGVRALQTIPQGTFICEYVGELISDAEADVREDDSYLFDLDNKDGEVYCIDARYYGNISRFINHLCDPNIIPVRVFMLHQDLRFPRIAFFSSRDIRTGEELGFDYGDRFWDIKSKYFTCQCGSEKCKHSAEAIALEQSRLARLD
#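 Quantitative HTS format: methyltransferase activity on a biotin-tagged H3K9 peptide is measured by AlphaScreen, using a rabbit anti-monomethyl-H3K9 antibody with streptavidin donor and anti-IgG acceptor beads. Final levels are 20 nM enzyme, 500 nM peptide, 20 uM SAM; 2 h RT.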
# BAZ2B inh – inhibitors of human BAZ2B bromodomain; Q9UIF8; AlphaScreen BAZ2B-H3K14Ac peptide displacement; Potency, µM (top dose mostly 114 µM), without a hit: at the top dose activity change, negative = inhibition, most hits filed as inhibitors; actives 4.4% (n = 360,000); AID 504333; note: % is set by controls: 0 for no effect and ±100 for the full control effect; nearly all actives have a fitted effect of over 60% in size
#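 Complex of BAZ2B and biotin-H3K14Ac (50 nM apiece) forms over 30 min at RT, then faces library compounds up to 110 uM for another 30 min; AlphaScreen beads added, 20 min dark incubation, luminescence read.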
# L3MBTL1 inh – blocks human L3MBTL1; Q9Y468; AlphaScreen L3MBTL1–H3K9me1 peptide binding; Potency, µM (titrated, usually from 57.1 µM), without a hit: at the highest dose activity, negative = inhibition, most hits filed as inhibitors; actives 0.66% (n = 230,000); AID 485360; note: % is set by controls: 0 for no effect and ±100 for the full control effect; nearly all actives have a fitted effect of over 60% in size
#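 AlphaScreen proximity signal between nickel-chelate acceptor and streptavidin donor beads (final 10 ug/mL) reports binding of 50 nM L3MBTL1 to 75 nM biotin-H3 K9me1 peptide; complex incubated with compounds 30 min at room temperature; cefsulodin titration as control.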
# HP1b chromo inh – HP1-beta chromodomain-methylated histone interaction inhibition. AlphaScreen HP1-beta / biotin-H3K9me3 peptide binding. Potency, µM (highest dose often 114 µM), without a hit: at the top dose activity change, negative = inhibition, usual class: inhibitors. AID 540317. P83916. actives 0.56% (n = 390,000); note: nearly all actives have a fitted effect of over 70% in size
# Target sequence (P83916 whole entry, looked up): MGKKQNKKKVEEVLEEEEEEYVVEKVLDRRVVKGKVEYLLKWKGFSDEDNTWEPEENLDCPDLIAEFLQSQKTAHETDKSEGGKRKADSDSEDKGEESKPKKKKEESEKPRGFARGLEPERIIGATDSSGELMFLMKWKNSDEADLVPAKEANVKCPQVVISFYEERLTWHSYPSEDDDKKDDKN
#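 HP1-beta protein (50 nM final) preincubated 30 min at room temperature with biotinylated H3(1-18)K9me3 peptide (50 nM) in PBS pH 7.4, 0.01% Tween-20, then compound added for 30 min. AlphaScreen streptavidin donor/nickel chelate acceptor beads (10 ug/mL final), 30 min dark, luminescence read.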
# Sfp inh – blocks B. subtilis Sfp PPTase activity | AID 1490 | Biochemical Sfp PPTase activity, qHTS | Potency, µM, without a hit: largest response in the series, negative = inhibition, hits mostly inhibitors | actives 3.5% (n = 310,000);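 note: the enzyme is Sfp with the accession as filed and its product quenches rhodamine fluorescence; 0% = enzyme reaction without inhibitor and -100% = no enzyme wells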
#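 Buffer: 50 mM Hepes-Na pH 7.6, 10 mM MgCl2, 0.01% Nonidet P-40, 0.01% BSA. Enzyme 15 nM, pre-exposed to compound 15 min; substrates then added and fluorescence change tracked over 30 min.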
# JMJD2A Tudor inh – JMJD2A Tudor domain (human) inhibition. AlphaScreen JMJD2A-Tudor / H3K4me3 peptide binding. Potency, µM (doses to about 114 µM), for the others: at the highest dose activity change, negative = inhibition, actives largely listed as inhibitors. actives 4.4% (n = 390,000); note: % is set by controls: 0 for no effect and ±100 for the full control effect; nearly all actives have a fitted effect of over 50% in size
# * = called active by the depositor; u = inconclusive; x = no result shown; ! = not active in a repeat; [ ] = remark or other dose. Calls come from the whole dose curve; as a rule, active = well fitted curve in the direction sought with a large enough effect; inconclusive = small, poorly fitted or top-dose-only effect, or another doubt; inactive = no such curve, though single readings can be large; an effect the other way counts as inactive or inconclusive. Potency is the fitted concentration of half-maximal effect.
SMILES,G9a inh,BAZ2B inh,L3MBTL1 inh,HP1b chromo inh,Sfp inh,JMJD2A Tudor inh
CN(C)c1ccc(N=Nc2cccc3ccoc23)cc1,6.3µM*,5.6µM*,10µM*,18µM*,45µM*,25µM*
Cc1cc(C(=O)N2CCc3ccccc3C2)n[nH]1,27%,0%,x,29%,15%,-7%
O=S(=O)(c1ccc2c(c1)oc1ccccc12)N1CCOCC1,7%[59 µM],-3%,-6%,16%,-12%,-15%
Cn1ccnc1Sc1ccccc1[N+](=O)[O-],u,2%,x,40%,-8%,-1%
COc1ccc(N2CC(C)Cn3c2nc2c3c(=O)n(Cc3ccccc3)c(=O)n2C)c(OC)c1 (stereo unspecified),6.3µM*,u,x,-25%,-20%,u
COC(=O)c1nn(-c2ccccc2)c(=O)cc1Oc1ccccc1,x,5%,3%,10%,10%,-15%
c1ccc(C2[C@H]3CN(Cc4cccnc4)[C@H](c4ccccc4)C34CC2(c2cccnc2)C4)cc1 (stereo partly specified),-37%[59 µM],u,x,-14%,56µM*!,u
COC(=O)C1=C(C)N(CCCC(=O)O)C(=O)NC1c1ccc(C#N)cc1 (stereo unspecified),x,x,x,8%,x,-35%
Nc1c(C(=O)Nc2ccccc2)sc2nc3c(cc12)CN(Cc1ccccc1)CC3,u,-11%,x,25%,x,-20%
O=C(NCCCN1CCOCC1)C(=O)N/N=C/c1ccccc1O,29%,28µM*,u,65%,31%,28µM*
CCOc1ccc(S(=O)(=O)N2CCN(C(=O)c3cc([N+](=O)[O-])ccc3N3CCOCC3)CC2)cc1,3.2µM*,3%,1%,13%,x,-16%
Cc1c(NC2(C#N)CCCC2)c(=O)n(-c2ccccc2)n1C,-14%,-1%,x,39%,-12%,-19%
COc1ccc(/C=C2\N=C(C)OC2=O)cc1OC,35µM*,-1%,x,11%,-2%,1%
FC(F)(F)c1ccccc1-c1nccc(N2CCNCC2)n1,-34%[0.501 µM],x,x,x,3%,x
COc1cccc(OC)c1OCCOCCN1CCN(C)CC1,-4%[2.33 µM],13%,x,23%,7%,-1%
CCOc1ccc(/C=C2/SC(=S)N(n3c(C)ccc3C)C2=O)cc1,10µM*,11µM*,x,14µM*,1%,22µM*
O=C(Nc1cccs1)NC1CCCC1,32µM*,-32%,x,0%,-7%,-25%
COc1cccc(C(C)=C2SC(=S)NC2=O)c1,x,x,x,u,x,-35%
CCOc1ccc(S(=O)(=O)N2CCN(c3cccc(C(F)(F)F)c3)CC2)cc1OCC,-1%[59 µM],2%,x,27%,x,-13%
O=C(CSc1ccc(Cl)cc1)N1CCN(c2ncc(C(F)(F)F)cc2Cl)CC1,9%[59 µM],26%,17%,83%,3%,16%
O=C(NCCc1ccc(Cl)cc1)c1nc(-c2cccc(F)c2)n2c1CCCCC2,25µM*,11µM*,x,-23%,x,22µM*
CN(C)S(=O)(=O)c1ccc2c(c1)c(=O)c(C(=O)NCCCN1CCCCCC1)cn2C,45µM*,7%,22%,40%,-11%,-6%
Cc1cccc(C(=O)Oc2ccc(/C=N/O)cc2)c1,10µM*,-5%,-3%,51%,-11%,-1%
O=C(CNc1ccc(Br)cc1)c1ccc(Br)s1,40µM*,u,x,-11%,6%,-16%
CCNC(=O)C1CC(=O)N(Cc2ccc3c(c2)OCO3)C(=Nc2ccc(OCC)cc2)S1 (stereo unspecified),0%[12.7 µM],50µM*,-4%,32%,3%,-1%
SMILES,G9a inh,BAZ2B inh,L3MBTL1 inh,HP1b chromo inh,Sfp inh,JMJD2A Tudor inh
O=C1c2ccccc2C(=O)N1CCc1ccccc1,x,x,x,u,x,56µM*
COc1ccc(NC(=O)CSc2nnc(NC(=O)Nc3ccc(OC)cc3)s2)cc1,u,-18%,x,33%,x,-11%
CCCCCCCCCCCCCCC(F)C(=O)O (stereo unspecified),19%[59 µM],x,x,x,23%,x
Cc1ccccc1Nc1c(-c2ccc(Br)o2)nc2ccc(Cl)cn12,-31%[59 µM],-12%,x,19%,x,-9%
COc1cc(OC)c2ccc(=O)oc2c1C(CCN1CCCC(C)C1)c1ccc(N(C)C)cc1 (stereo unspecified),u,u,x,-20%,3%,35µM*
Cc1ccc(-n2c(O)c(C=NCc3ccccn3)c3ccccc3c2=O)cc1,4%[59 µM],56µM*,-9%,28%,6%,-18%
Cc1cccc(CN2C(=O)c3ccccc3Sc3ccc(C(=O)NCCCN4CCOCC4)cc32)c1,-16%,u,x,30%,2%,-28%
CC1=C(C(=O)Nc2ccccc2)C(c2ccc(C)o2)n2c(s/c(=C/c3ccccc3)c2=O)=N1 (stereo unspecified),-8%,2%,x,42%,13%,-6%
N#CC1=C(N)N2C(=C(C#N)C1c1cccc(Br)c1)Nc1ccccc12 (stereo unspecified),10µM*,3%,2%,49%,19%,-10%
COc1ccc2[nH]cc(CCNc3cc(-c4ccc(C(=O)N(C)C)cc4)ncn3)c2c1,0%[0.501 µM],x,x,x,7%,x
CCNC(=O)C1CCCN1S(=O)(=O)c1ccc(OC)cc1 (stereo unspecified),8.9µM*,8%,x,7%,14%,-6%
CCN1CCN(c2ccc(S(=O)(=O)N3CCOCC3)cc2NC(=O)/C=C/c2ccc(OC)cc2OC)CC1,40µM*,-38%,-19%,-3%,x,-29%
CCC(C)c1ccc(O[C@@H]2O[C@H](CO)[C@@H](O)[C@H](O)[C@H]2NC(C)=O)cc1 (stereo partly specified),x,x,x,x,7%,x
CC1(C)Cc2cccc(Oc3cc(NN4CCCCC4)c([N+](=O)[O-])cc3[N+](=O)[O-])c2O1,35µM*,u,-5%,-11%,2%,u
CCc1nnc(NC(=O)c2nc(S(=O)(=O)Cc3ccccc3)ncc2Cl)s1,28µM*,u,x,18%[57 µM],u,7.9µM*
Fc1ccc(Nc2ccnc(-c3ccccc3C(F)(F)F)n2)cc1,6%[0.501 µM],x,x,x,7%,x
O=C(O)CSc1nc2ccc(NC(=O)COc3ccc(Cl)cc3)cc2s1,-42%[59 µM],71µM*,x,29%,x,u
COc1ccccc1NC(=O)N(C1CCCC1)C1CCN(C(C)=O)CC1,40µM*,9%,11%,24%,-13%,-5%
Cc1ccc(NC(=O)CSc2nc3n[nH]c(C)c3c(=N)n2-c2ccccc2C)cc1C,-14%[59 µM],-1%,x,5%,x,-11%
